The panel holds about 83,000 compounds, 20% with a hit somewhere; the sample as a whole holds those more often.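 Single-dose data. Exposure time 48 hours. Values below 10 considered active.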 Values without a mark were called inactive. Activity calls are given as the source filed them.
Experiments:
Assay in all cases: NCI-60 one-dose screen, 48 h (100 = growth as untreated, 0 = no growth, -100 = all killed)
Details in all cases: 10 µM unless noted
RPMI-8226 leukemia = test system: RPMI-8226 leukemia
OVCAR-8 ovarian = test system: OVCAR-8 ovarian
OVCAR-5 ovarian = test system: OVCAR-5 ovarian
OVCAR-4 ovarian = test system: OVCAR-4 ovarian
SK-OV-3 ovarian = test system: SK-OV-3 ovarian
IGROV1 ovarian = test system: IGROV1 ovarian
OVCAR-3 ovarian = test system: OVCAR-3 ovarian
HS 578T breast = test system: HS 578T breast
NCI/ADR-RES ovarian = test system: NCI/ADR-RES ovarian
T-47D breast = test system: T-47D breast
BT-549 breast = test system: BT-549 breast
MDA-MB-435 melanoma = test system: MDA-MB-435 melanoma
SW-620 colon = test system: SW-620 colon
MCF7 breast = test system: MCF7 breast
HCT-116 colon = test system: HCT-116 colon
HCC-2998 colon = test system: HCC-2998 colon
KM12 colon = test system: KM12 colon

SMILES: CCCCc1ccc2nc(NC(=O)OC)[nH]c2c1
- growth (RPMI-8226 leukemia): -26.4% (active)
- growth (OVCAR-8 ovarian): 11.6%
- growth (OVCAR-5 ovarian): 23%
- growth (OVCAR-4 ovarian): 59.4%
- growth (SK-OV-3 ovarian): 15.2%
- growth (IGROV1 ovarian): 15.8%
- growth (OVCAR-3 ovarian): -57.8% (active)
- growth (HS 578T breast): 8.57% (active)
- growth (NCI/ADR-RES ovarian): -1.32% (active)
- growth (T-47D breast): 76.8%
- growth (BT-549 breast): 31.1%
- growth (MDA-MB-435 melanoma): 0.507% (active)
- growth (SW-620 colon): 14.4%
- growth (MCF7 breast): 12.8%
- growth (HCT-116 colon): 7.36% (active)
- growth (HCC-2998 colon): -43.3% (active)
- growth (KM12 colon): -12.2% (active)

SMILES: CC(=O)Nc1ccc(/C=C2\SC(=S)N(/C=C(\C(C)=O)C(N)=O)C2=O)cc1
- growth (RPMI-8226 leukemia): 83.9%
- growth (OVCAR-8 ovarian): 92.8%
- growth (OVCAR-5 ovarian): 98.7%
- growth (OVCAR-4 ovarian): 99.4%
- growth (SK-OV-3 ovarian): 86.9%
- growth (IGROV1 ovarian): 105%
- growth (OVCAR-3 ovarian): 105%
- growth (HS 578T breast): 95.7%
- growth (NCI/ADR-RES ovarian): 100%
- growth (T-47D breast): 87.5%
- growth (BT-549 breast): 92.3%
- growth (MDA-MB-435 melanoma): 89.6%
- growth (SW-620 colon): 96.9%
- growth (MCF7 breast): 96.4%
- growth (HCT-116 colon): 92.2%
- growth (HCC-2998 colon): 94.4%
- growth (KM12 colon): 101%

SMILES: O=C(N/N=C\c1ccc(Cl)cc1Cl)c1ccncc1
- growth (RPMI-8226 leukemia): 91.5%
- growth (OVCAR-8 ovarian): 101%
- growth (OVCAR-5 ovarian): 105%
- growth (OVCAR-4 ovarian): 106%
- growth (SK-OV-3 ovarian): 117%
- growth (IGROV1 ovarian): 96.3%
- growth (OVCAR-3 ovarian): 113%
- growth (HS 578T breast): 123%
- growth (NCI/ADR-RES ovarian): 102%
- growth (T-47D breast): 96.6%
- growth (BT-549 breast): 65.7%
- growth (MDA-MB-435 melanoma): 105%
- growth (SW-620 colon): 111%
- growth (MCF7 breast): 87.2%
- growth (HCT-116 colon): 101%
- growth (KM12 colon): 112%

SMILES: Cc1cc2c(C(C)C)c(O)c(O)c(C=Nc3ccccc3[N+](=O)[O-])c2c(O)c1-c1c(C)cc2c(C(C)C)c(O)c(O)c(C=Nc3ccccc3[N+](=O)[O-])c2c1O
- growth (RPMI-8226 leukemia): 61.5%
- growth (OVCAR-8 ovarian): 76.2%
- growth (OVCAR-5 ovarian): 102%
- growth (OVCAR-4 ovarian): 74.4%
- growth (SK-OV-3 ovarian): 97.5%
- growth (IGROV1 ovarian): 80.6%
- growth (OVCAR-3 ovarian): 79.1%
- growth (HS 578T breast): 81%
- growth (NCI/ADR-RES ovarian): 94.8%
- growth (T-47D breast): 83.1%
- growth (BT-549 breast): 94%
- growth (MDA-MB-435 melanoma): 109%
- growth (SW-620 colon): 96.3%
- growth (MCF7 breast): 91.2%
- growth (HCT-116 colon): 73.7%
- growth (HCC-2998 colon): 79.5%
- growth (KM12 colon): 47.7%

SMILES: Cc1ccc2nc(N)nnc2c1
- growth (RPMI-8226 leukemia): 95.4%
- growth (OVCAR-8 ovarian): 112%
- growth (OVCAR-5 ovarian): 102%
- growth (OVCAR-4 ovarian): 108%
- growth (SK-OV-3 ovarian): 93.7%
- growth (IGROV1 ovarian): 109%
- growth (OVCAR-3 ovarian): 92.7%
- growth (HS 578T breast): 93.3%
- growth (NCI/ADR-RES ovarian): 96%
- growth (T-47D breast): 108%
- growth (MDA-MB-435 melanoma): 106%
- growth (SW-620 colon): 95.1%
- growth (MCF7 breast): 104%
- growth (HCT-116 colon): 108%
- growth (HCC-2998 colon): 103%
- growth (KM12 colon): 103%

SMILES: Cc1ccccc1CC(N)C(=O)O (stereo not drawn)
- growth (RPMI-8226 leukemia): 109%
- growth (OVCAR-8 ovarian): 104%
- growth (OVCAR-5 ovarian): 116%
- growth (OVCAR-4 ovarian): 103%
- growth (SK-OV-3 ovarian): 104%
- growth (IGROV1 ovarian): 109%
- growth (OVCAR-3 ovarian): 104%
- growth (HS 578T breast): 114%
- growth (NCI/ADR-RES ovarian): 114%
- growth (T-47D breast): 103%
- growth (BT-549 breast): 106%
- growth (MDA-MB-435 melanoma): 108%
- growth (SW-620 colon): 121%
- growth (HCT-116 colon): 106%
- growth (HCC-2998 colon): 117%
- growth (KM12 colon): 119%

SMILES: O=S(=O)(O)c1cccc2cccnc12
- growth (RPMI-8226 leukemia): 107%
- growth (OVCAR-8 ovarian): 112%
- growth (OVCAR-5 ovarian): 106%
- growth (OVCAR-4 ovarian): 118%
- growth (SK-OV-3 ovarian): 114%
- growth (IGROV1 ovarian): 101%
- growth (OVCAR-3 ovarian): 95.3%
- growth (HS 578T breast): 95.2%
- growth (NCI/ADR-RES ovarian): 106%
- growth (T-47D breast): 106%
- growth (BT-549 breast): 121%
- growth (MDA-MB-435 melanoma): 105%
- growth (SW-620 colon): 94.6%
- growth (MCF7 breast): 106%
- growth (HCT-116 colon): 100%
- growth (HCC-2998 colon): 103%
- growth (KM12 colon): 105%

SMILES: CN(C(=S)S(=O)(=O)C12CC3CC(CC(C3)C1)C2)c1ccccc1
- growth (RPMI-8226 leukemia): 83.9%
- growth (OVCAR-8 ovarian): 98.6%
- growth (OVCAR-5 ovarian): 89.6%
- growth (OVCAR-4 ovarian): 104%
- growth (SK-OV-3 ovarian): 99.9%
- growth (IGROV1 ovarian): 8.02% (active)
- growth (OVCAR-3 ovarian): 73.7%
- growth (HS 578T breast): 85%
- growth (NCI/ADR-RES ovarian): 102%
- growth (T-47D breast): 87.1%
- growth (BT-549 breast): 123%
- growth (MDA-MB-435 melanoma): 98.8%
- growth (SW-620 colon): 69.7%
- growth (MCF7 breast): 99.4%
- growth (HCT-116 colon): 93.5%
- growth (HCC-2998 colon): 104%
- growth (KM12 colon): 109%

From PubChem BioAssay (NCI)
